Bioassay records (PubChem BioAssay)
HCMV antiviral – human cytomegalovirus inhibition | HFF cells, HCMV-luciferase reporter, 72 h; active compounds read low | activity change, negative = inhibition, % at 57.5 µM | 410,000 tested, 4.5% active; in the data active = activity change below about -60%; inconclusive = no clear call, values can overlap the other calls; inactive = above about -39%
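Inhibition of viral replication was scored as loss of reporter luminescence in HFFs infected with HCMV-luciferase (MOI 1 PFU/cell) for 72 h; compounds tested at 2 doses, normalized to buffer and Salinomycin controls.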
Vaccinia Venus – inhibitors of vaccinia virus (Venus reporter). Vaccinia virus Venus reporter expression, fluorescence. Potency, µM (highest dose often 36.5 µM), for the others: top-dose activity change, negative = inhibition, most hits filed as inhibitors. 330,000 tested, 0.46% active; calls by dose curve; tested in A549 cells; also: potency is read from the fitted curve at half-maximal effect; nearly all actives have a fitted effect of over 30% in size
Giardia FBPA inh – inhibitors of Giardia lamblia fructose-1,6-bisphosphate aldolase; Potency, µM (highest dose often 59.6 µM), without a hit: top-dose activity, negative = inhibition, most hits filed as inhibitors; purified Giardia FBPA; AID 2451; 290,000 tested, 0.71% active; A8B2U2; also: potency is read from the fitted curve at half-maximal effect; nearly all actives have a fitted effect of over 55% in size
Target sequence (A8B2U2 whole entry, looked up): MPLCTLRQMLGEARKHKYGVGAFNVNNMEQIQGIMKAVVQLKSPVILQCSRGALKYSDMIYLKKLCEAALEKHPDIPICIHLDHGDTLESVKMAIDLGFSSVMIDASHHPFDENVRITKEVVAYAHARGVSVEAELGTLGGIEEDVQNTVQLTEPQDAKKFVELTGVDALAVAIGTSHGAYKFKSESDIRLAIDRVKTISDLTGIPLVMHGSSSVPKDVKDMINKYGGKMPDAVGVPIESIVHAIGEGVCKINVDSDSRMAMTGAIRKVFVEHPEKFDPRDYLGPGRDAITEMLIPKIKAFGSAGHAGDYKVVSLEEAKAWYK
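Giardia FBPA (40 nM reagent) was preincubated 10 min at RT with compound (up to 57.5 uM final), then substrate plus GAPDH/TPI/NAD/arsenate coupling system with diaphorase/resazurin was added; resorufin fluorescence (525/598 nm) was read after 20 min.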
VACV mCherry inh – inhibitors of vaccinia virus infection (mCherry reporter signal); Vaccinia virus mCherry reporter infection, fluorescence; Potency, µM (top dose mostly 36.5 µM), for the others: at the highest dose activity change, negative = inhibition, most hits filed as inhibitors; 310,000 tested, 0.63% active; calls by dose curve; tested in A549 cells; also: potency is read from the fitted curve at half-maximal effect; nearly all actives have a fitted effect of over 35% in size
FMDV inh – foot and mouth disease virus antiviral activity; FMDV antiviral cell-based qHTS; Potency, µM (top dose mostly 57.9 µM), inactives show at the highest dose activity change, negative = inhibition, actives largely listed as inhibitors; 410,000 tested, 1.2% active; calls by dose curve; tested in HEK293T cells; also: read-out not given here; potency is read from the fitted curve at half-maximal effect; nearly all actives have a fitted effect of over 45% in size
HCV inhibitor – HCV inhibition. Huh7.5.1 HCVcc-Cre infection, luciferase reporter, 44 h. Potency, µM (top dose mostly 41.8 µM), without a hit: at the top dose activity change, negative = inhibition, usual class: inhibitors. 340,000 tested, 3.4% active. AID 651820; also: potency is read from the fitted curve at half-maximal effect
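A cell-based infection assay in which seeded cells (1,000 per well) receive test compound after 4 h, are inoculated with HCVcc-Cre at approximately 0.5 moi, and are incubated 44 h before luminescence detection.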
The depositor's hits bear a star. In the library only some 7.5% were active in any assay of this set; here they are far more common. Unless noted, calls follow the shape of the dose curve; as a rule, active = well fitted curve in the direction sought with a large enough effect; inconclusive = small, poorly fitted or top-dose-only effect, or another doubt; inactive = no such curve, though single readings can be large; an effect the other way counts as inactive or inconclusive. % is scaled to controls: 0 for no effect and ±100 for the full control effect.

Results for O=C(c1ccccc1)c1cc([N+](=O)[O-])ccc1N1CCCC1 ?
HCMV antiviral: -61*; Vaccinia Venus: -23%; Giardia FBPA inh: 2%; VACV mCherry inh: inconclusive; FMDV inh: inconclusive; HCV inhibitor: inconclusive

What do the screens show for `COc1cccc(Nc2nccc3[nH]c(-c4cccc(C(C)C)c4)nc23)c1`?
HCMV antiviral: -14

Results for COc1cc(OC)cc(C(=O)NCC2Cc3cccc(-c4nc(C)cnc4C)c3O2)c1 (centres undefined) ?
Vaccinia Venus: 8%; VACV mCherry inh: -12%; FMDV inh: -12%

What do the screens show for `C/C(=N\NC(=O)c1ccc(C)cc1)c1c(C)[nH]n(-c2ccccc2)c1=O`?
HCMV antiviral: -92*; Giardia FBPA inh: 13%; FMDV inh: 17%; HCV inhibitor: 2%

What do the screens show for `O=C(Nc1ccc2c(c1)OCO2)c1ccc2sc([C@H]3C[C@H](O)[C@@H](CO)O3)nc2c1`?
HCMV antiviral: 61; Vaccinia Venus: -3%; VACV mCherry inh: -2%; FMDV inh: 31%

Results for COc1cc(C(=O)ON=C2C=C(C)C(=O)C(C)=C2)cc(OC)c1OC ?
HCMV antiviral: -62*; Vaccinia Venus: 18%; Giardia FBPA inh: inconclusive; VACV mCherry inh: -6%; FMDV inh: -16%; HCV inhibitor: 17%

Results for O=C(Cc1ccccc1)N/N=C/c1ccc[nH]1 ?
HCMV antiviral: inconclusive; Giardia FBPA inh: -8%; FMDV inh: -16%; HCV inhibitor: 9%

What do the screens show for `O=C1C2(c3ccccc3)CN(CCO)CC1(c1ccccc1)CN(CCO)C2`?
HCMV antiviral: 23; Vaccinia Venus: 22%; Giardia FBPA inh: 3%; FMDV inh: -4%; HCV inhibitor: 18%

What do the screens show for `Cc1cc(C(=O)Nc2cccc(NC(=O)c3ccco3)c2)ccc1[N+](=O)[O-]`?
HCMV antiviral: -82*; Vaccinia Venus: -9%; VACV mCherry inh: inactive; FMDV inh: 2%; HCV inhibitor: inconclusive
